# Reference: PubChem BioAssay AID504652 (National Center for Advancing Translational Sciences (NCATS), 2011)
# In all, about 360,000 compounds went through this assay and about 11,000 (3.1%) were called active. The sample holds actives, similar compounds and a random draw of the others, so the mix is not that of the screen. Values without a mark were called inactive. No stated cut-off is given here; in the data, active means activity change below about -30%; inactive means the rest.
# Molecular target: D(1A) dopamine receptor (Homo sapiens) (UniProt P21728)
# Sequence (P21728 whole entry, looked up): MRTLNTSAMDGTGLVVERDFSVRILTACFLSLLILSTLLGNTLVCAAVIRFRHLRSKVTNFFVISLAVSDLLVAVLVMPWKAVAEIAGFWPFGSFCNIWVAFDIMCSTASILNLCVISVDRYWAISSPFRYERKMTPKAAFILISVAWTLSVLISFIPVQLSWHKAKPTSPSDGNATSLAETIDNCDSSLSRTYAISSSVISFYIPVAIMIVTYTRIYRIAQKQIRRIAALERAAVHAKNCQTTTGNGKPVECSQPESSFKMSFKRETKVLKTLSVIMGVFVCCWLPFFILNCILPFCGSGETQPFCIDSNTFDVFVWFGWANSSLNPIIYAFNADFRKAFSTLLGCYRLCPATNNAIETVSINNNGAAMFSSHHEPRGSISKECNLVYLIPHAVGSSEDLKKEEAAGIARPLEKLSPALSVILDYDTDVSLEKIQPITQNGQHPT
# Assay: Antagonist of Human D 1 Dopamine Receptor: qHTS
# Details: HEK293 TREx D1 cells, calcium flux, dopamine EC80; at 10 µM; stronger effect = lower value
# Outline: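 Inducible Hek293 Trex D1 cells (tetracycline, overnight, 30 C). Calcium dye 30–90 min RT. Antagonist mode: EC80 dopamine added after 180 s compound read.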
# On the % scale 0 is the no-effect control and ±100 the full control effect.
row,SMILES,"activity change, negative = inhibition"
1,O=C(CN1CCN(Cc2ccc(Cl)cc2)C1=O)NCc1ccc(F)cc1,6.15%
2,COc1ccccc1-c1nnc(C2CCN(C(=O)c3ccc(Cl)cc3)CC2)o1,-12.2%
3,CC1CCC(N2CC(=O)N(CCC3=CCCCC3)C(c3ccc(F)cc3)C2=O)CC1 (stereo not given),-13.9%
4,CCNC(=O)N1CCNC(=O)C1CC(=O)Nc1ccc(C(=O)OCC)cc1 (stereo not given),11.7%
5,CCn1c(C)c(C)c2cc(C(=O)NCCc3cc(OC)ccc3OC)ccc21,13.1%
6,COc1ccc(CNS(=O)(=O)c2cc(-c3cc(C)no3)ccc2C(C)C)cc1,-31% (active)
7,CCOc1ccc(NC(=O)c2c(NC(=O)Cc3ccccc3)sc3c2CCCCC3)cc1,0.456%
8,COc1ccc(OC)c(CNC(=O)c2c3c(nc4ccccc24)C(=O)N(C2CCCCC2)C3)c1,18.9%
9,OC(COc1ccc2c(c1)CCC2)CN1CCN(c2cccc(Cl)c2)CC1 (stereo not given),-0.524%
10,COc1cc([N+](=O)[O-])cc([N+](=O)[O-])c1NC(=O)N1CCOCC1,-32.7% (active)
11,O=C(NCc1ccc(Cl)cc1)c1cc(=O)nc2sc(-c3ccccc3)nn12,0.956%
12,COc1ccc(S(=O)(=O)N2CCCC2)c(C)c1C,-24.6%
13,CCOc1ccc(NC(=O)c2cc(S(=O)(=O)N3CCCC3)c[nH]2)cc1,-12.2%
14,O=C(Nc1ccc2nc(SCCOc3ccccc3)sc2c1)c1ccco1,-3.21%
15,CCOC(=O)c1c(C)oc2ccc(N(C(=O)c3ccncc3)S(=O)(=O)c3ccc(CC)cc3)cc12,-12.9%
16,Cc1cccc(NC(=O)c2cc3c(C)nn(-c4ccccc4)c3s2)c1,1.08%
17,COc1cccc(C(=O)NC2=NC(c3ccc(N(C)C)cc3)CC(=O)N2)c1 (stereo not given),-6.47%
18,Cc1ccc(C(=O)N/C(=C/c2cccs2)C(=O)N2CCCCC2)cc1,-1.28%
19,COC(=O)c1ccc(NC(=O)c2ccccc2NS(=O)(=O)c2ccccc2)cc1,-42.5% (active)
20,Cc1ccc(Cc2nc3ccccc3nc2SCC(=O)Nc2cccc(C(F)(F)F)c2)cc1,-11.6%
21,COc1ccc(C(=O)CCc2ccccc2O)c(OC)c1,-22.2%
22,CCS(=O)(=O)n1nc(-c2ccccc2)nc1SCc1ccccc1,-30.7% (active)
23,O=C(c1ccc(F)cc1)n1cc(C(=S)N2CCOCC2)c2ccccc21,-30.2% (active)

row,SMILES,"activity change, negative = inhibition"
1,Cc1ccccc1CNC(=O)Cn1c(C)c2cnn(-c3ccccc3)c(=O)c2c1C,-7.63%
2,Cc1ccc(NC2=C(Cl)C(=O)OC2OC(=O)c2ccccc2C)cc1 (stereo not given),-33.8% (active)
3,CCOC(=O)c1c(NC(=O)CSc2cn(CC)c3ccccc23)sc2c1CCC2,-30.9% (active)
4,COc1ccc(-c2ccc(CNCCCN3CCOCC3)o2)cc1Cl,-8.26%
5,CCc1cc(C(=O)Nc2nnc(C3CC3)s2)sc1C,5.22%
6,COc1ccc(NC(=O)NC(C)c2c(-n3cccc3)sc(C)c2C)cc1OC (stereo not given),-6.54%
7,CCOc1cc2[nH]c(=O)n(Cc3ccc(C(=O)NCCN(CC)CC)cc3)c(=O)c2cc1OCC,5.18%
8,Cc1ccccc1C(=O)NCc1nc(-c2ccc(Cl)cc2)no1,-7.49%
9,CCn1nc(C)cc1C(=O)N1CCCC(C(=O)c2cccc(OC)c2)C1 (stereo not given),0.174%
10,Nc1cc(N)nc(SCC(=O)Nc2cccc(S(=O)(=O)N3CCCCC3)c2)n1,-7.32%
11,COc1ccc(-n2nnnc2SCC(=O)c2ccc(OC)c(OC)c2)cc1,16.4%
12,COc1ccc(/C(O)=C2/C(=O)C(=O)N(CCCN(C)C)C2c2ccccc2)cc1OC (stereo not given),-33.2% (active)
13,C=CCn1c(=S)[nH]c2scc(-c3ccco3)c2c1=O,-62.9% (active)
14,CCNC(=S)N(CCc1c(C)[nH]c2ccc(C)cc12)Cc1ccco1,-10.7%
15,COc1ccc(-c2cc(-c3ccc(F)cc3)nc3c2COc2ccccc2-3)cc1,10.1%
16,CCC(=O)N1CCc2cc(S(=O)(=O)NC(C(=O)N3CCc4ccccc4C3)C(C)C)ccc21 (stereo not given),-32.3% (active)
17,CCOc1ccc(NC(=O)c2ncoc2-c2ccco2)cc1,0.181%
18,CCOc1ccc(-n2c(C)nc3c(cnn3-c3ccc(C)cc3)c2=O)cc1,10.9%
19,CN(CC(=O)Nc1cccc(C(F)(F)F)c1)S(=O)(=O)c1cccs1,-18.7%
20,CCN(CC)CCC(c1cc(OC)c(OC)c(OC)c1)c1c(OC)cc(OC)c2c(-c3ccccc3)cc(=O)oc12 (stereo not given),18.1%
21,CC(=O)N1C(=O)/C(=C2\SC(=S)N(NC(=O)c3ccc(O)cc3)C2=O)c2ccccc21,2.62%
22,Cc1cccc(NC(=O)CSc2nc3c([nH]c4ccccc43)c(=O)n2-c2cc(C)cc(C)c2)c1,23.9%
23,CN(C)c1ccc(C(CNS(=O)(=O)c2cc(F)ccc2F)N2CCOCC2)cc1 (stereo not given),-3.66%

row,SMILES,"activity change, negative = inhibition"
1,CCN(c1ncnc2c1cnn2-c1ccc(C)cc1)C1CCCCC1,13.5%
2,CCc1ccccc1NC(=O)CSc1nnc(-c2ccncc2)o1,7.4%
3,COc1ccc(Nc2ncnc3sc(C)cc23)cc1,-13.7%
4,CCOc1ccc(NC(=O)N(CCC(C)C)C(C)c2ccco2)cc1 (stereo not given),-66.3% (active)
5,CC1(C(=O)NNC(=S)NCC2CCCO2)CC1(Cl)Cl (stereo not given),-33.9% (active)
6,COc1cccc(-c2nc(S(=O)(=O)c3ccc(C)cc3)c(NCc3ccccc3)o2)c1,24.7%
7,CCOc1ccc(-c2nonc2NC(=O)c2oc3ccc(CC)cc3c2C)cc1,-6.14%
8,Cc1cc(C)c2nc(NC(=O)C3CCCO3)sc2c1 (stereo not given),-5.2%
9,COc1ccc(S(=O)(=O)n2nc(C)c(S(=O)(=O)N3CCCCCC3)c2C)cc1,5.83%
10,COc1ccc(Nc2ncc3c(n2)CCN(C(=O)OC(C)(C)C)C3)cc1,-16.1%
11,S=C(Nc1ccc(Br)cc1)NC1CCN(Cc2ccccc2)CC1,-68.5% (active)
12,COC(=O)c1ccc(NC(=O)CCc2c(C)nn(-c3ccc(N4CCCC4)nn3)c2C)cc1,-3.84%
13,COc1cccc(CNC(=O)CN2C(=O)CCc3cc(S(=O)(=O)N4CCOCC4)ccc32)c1,-4.09%
14,CCCc1ccc(OCc2ccc(C(=O)N/N=C/c3cccc([N+](=O)[O-])c3)o2)c(OC)c1,-9.05%
15,COc1cccc(-c2nnc(SCC(=O)N3CCC(C)CC3)o2)c1,2.47%
16,NS(=O)(=O)c1ccc(CCNC(=S)Nc2ccc(S(N)(=O)=O)cc2)cc1,-10.1%
17,CCn1c(CNC(=O)C23CC4CC(CC(C4)C2)C3)nnc1SCC(=O)Nc1ccc(OC)cc1,17.4%
18,O=C(NC1CCN(Cc2ccccc2)CC1)c1cc(Br)c(Br)[nH]1,-71.3% (active)
19,COc1ccc2c(c1)c(=O)c(S(=O)(=O)c1ccc(F)cc1)cn2CC(=O)Nc1ccc(C)cc1C,-20%
20,Cc1cccc(Cn2c(=O)n(CCC(=O)NCCc3ccc(Cl)cc3)c(=O)c3sccc32)c1,-1.13%
21,CCc1ccccc1N1C(=O)CN(S(=O)(=O)CC)CC1(C)C(=O)NC1CCCCC1 (stereo not given),-10.1%
22,CC1=NN(C(=O)CCc2ccccc2O)C(O)(C(F)(F)F)C1 (stereo not given),12.3%
23,CC(C)C12CN3CC(C(C)C)(CN(C1)C3c1ccc(OCc3ccccc3)cc1)C2=O (stereo not given),-2.54%

row,SMILES,"activity change, negative = inhibition"
1,COc1ccc2oc(=O)c(-c3cn4c(n3)sc3cc(OC)ccc34)cc2c1,2.94%
2,Cc1cc(Nc2ccccc2)n(C(=O)c2ccc(N)cc2)n1,-35.8% (active)
3,Cc1cc(=O)c2cc(C(=O)Nc3cccc(C)c3C)ccc2[nH]1,-7.41%
4,CC(=O)c1c(C)n(-c2ccc(N(C)C)cc2)c2ccc(OCC(N)=O)cc12,4.08%
5,Cc1ccc(C)c(N2CCN(C(=O)C3CCC(CNS(=O)(=O)c4cccs4)CC3)CC2)c1 (stereo not given),16.1%
6,O=C(Nc1cc(Cl)cc(Cl)c1)c1ccc2c(c1)N(Cc1cccc(Cl)c1)C(=O)c1ccccc1S2=O (stereo not given),-24%
7,COc1ccc2c(c1)CCc1c(C(=O)Nc3cc(C)ccc3O)noc1-2,-13.5%
8,COc1cccc(N2CCN(S(=O)(=O)c3cc(Br)cc4c3N(C(=O)C3CC3)CC4)CC2)c1,-4.38%
9,O=[N+]([O-])c1ccc(N2CCN(c3ccc(O)cc3)CC2)c(Cl)c1,-19%
10,COc1cc(C(=O)Nc2ccc(OCc3cc(=O)n4cc(C)sc4n3)cc2)cc(OC)c1OC,-16.6%
11,CCOCCCNC(=O)c1c(NC(=O)c2nc(SC)ncc2Cl)sc2c1CCCC2,-26.2%
12,Cc1cc(OCCN2CCCC2)ccc1C(C)C,-30% (active)
13,O=C(c1ccc(Cl)cc1)n1nc(-c2cccnc2)nc1NCc1ccc(F)cc1,-16.2%
14,Cc1cc(C)n(-c2c(F)c(F)c(COC(=O)c3ccccc3)c(F)c2F)n1,-44% (active)
15,COc1ccc(C)cc1NC(=O)CCc1c(C)nn(-c2ccc(N3CCOCC3)nn2)c1C,-25.9%
16,COc1ccc(OC)c(CNC(=O)CN2C(=O)CCn3nc(-c4cn(C)c5ccccc45)cc32)c1,9.51%
17,COC(=O)c1cc(NC(=O)c2cccnc2)ccc1N1CCOCC1,1.15%
18,CCOC(=O)c1nnn2c1nc(N1CCN(c3ccccc3)CC1)c1ccccc12,-35.4% (active)
19,CCOC(=O)c1c(C)[nH]c(CCC(=O)NCCCN2CCN(c3cc(C)ccc3C)CC2)c1C,-11.7%
20,CCOC(=O)N1CCN(CC(=O)n2c(C)c(C)c3ccccc32)CC1,6.89%
21,CCOC(=O)c1c(S(=O)(=O)NCC(=O)Nc2ccc(Cl)c(C(F)(F)F)c2)c(C)n(C)c1C,-17.1%
